PubChem BioAssay AID687001 (Broad Institute, 2013)
Entries with a potency or affinity are not part of this list. Active and inactive are the calls of the source.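 The calls were made as follows: active = signal-lowering compounds whose fitted half-maximal concentration is at or below twice the top tested dose in every run; inconclusive = runs disagree, flat 30 to 70% inhibition, or poor curve fit; inactive = the rest.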

target: Protein S100-A4 (Homo sapiens) (UniProt P26447); assay: human S100A4 peptide interaction inhibition curves – biochemical, fluorescence polarization, cherry-picked hits, dose response (AID 687001); settings: FP, S100A4/TAMRA-myosin IIA peptide binding; series mostly up to 11 µM
Sequence (P26447 whole entry, looked up): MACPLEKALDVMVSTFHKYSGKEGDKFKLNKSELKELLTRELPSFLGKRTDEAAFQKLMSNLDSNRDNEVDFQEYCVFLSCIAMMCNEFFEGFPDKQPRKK

outcome, inactive:
COC(=O)CCC(C)C1CCC2C3CCC4CC(O)CCC4(C)C3=CC(=O)C12C (stereo not drawn)
COCCNC(=O)C[C@@H]1CC[C@H]2[C@@H](COC[C@H](O)CN2Cc2cccc(-c3ccncc3)c2)O1
O=C(NC1CCCC1)N1CCCCN2[C@@H](CO)[C@@H](c3ccc(-c4cccnc4)cc3)[C@@H]2C1
Cn1nc(C(F)(F)F)c(-c2ccc(Br)cc2)c1NC(=O)C1CCC1C(=O)O (stereo not drawn)
CCOc1ccc(C2C(C(=O)c3ccco3)=C(O)C(=O)N2CCN2CCOCC2)cc1OCC (stereo not drawn)
O=C(O)[C@@H]1[C@@H](CO)[C@@H]2Cn3c(ccc(/C=C/c4ccccc4)c3=O)[C@@H]2N1C(=O)C1CCCC1
Cc1ccc(C(=O)C2=C(O)C(=O)N(Cc3cccnc3)C2c2cccc([N+](=O)[O-])c2)o1 (stereo not drawn)
Cc1ccc(S(=O)(=O)N[C@H]2C=C[C@H](CC(=O)O)O[C@@H]2CO)cc1
C[C@H]1CN([C@@H](C)CO)C(=O)c2cc(NC(=O)NC3CCCCC3)ccc2O[C@@H]1CN(C)Cc1ccc(C(=O)O)cc1
CCN(CC(=O)Nc1c(F)cccc1F)C(=O)CNC(=O)c1cccs1
COCC#Cc1cnc2c(c1)C(=O)N([C@H](C)CO)C[C@H](C)[C@H](CN(C)C(=O)C1CCC1)O2
CN1c2ccc(C#Cc3cccnc3)cc2[C@@H]2[C@@H](CCN2S(=O)(=O)c2ccccc2F)[C@@H]1CO
COc1ccc(CN(C)C[C@@H]2Oc3ccc(NS(=O)(=O)c4ccccc4)cc3CC(=O)N([C@H](C)CO)C[C@H]2C)cc1
